Test results taken from the supplement of paper PMC8728848.
This excerpt belongs to a sample that is enriched for the strongest signals.

Assays:
Experiment in all cases: glycan array binding signal (z-score within array); higher = stronger binding
Conditions in all cases: glycan notation: IUPAC condensed, linker removed
[1] = target: Neu5Ac(a2-3)Gal(b1-3)GalNAc(b1-4)[Neu5Ac(a2-8)Neu5Ac(a2-3)]Gal(b1-4)Glc
Procedure, shortened: (§1)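 Glycan array binding is given as a within-array Z-score, which can be read as non-binding when negative. The arrays, 3228 of them, came from the Consortium for Functional Glycomics database and were retained only where the protein sequence was available. Z-scores were averaged across arrays of the same protein sequence at different concentrations or buffers and across linkers.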

[2] = target: Neu5Ac(a2-3)Gal(b1-3)GlcNAc
Procedure, shortened: as §1

[3] = target: Neu5Ac(a2-3)Gal(b1-3)GlcNAc(b1-2)[Neu5Ac(a2-3)Gal(b1-3)GlcNAc(b1-4)]Man(a1-6)[Neu5Ac(a2-3)Gal(b1-3)GlcNAc(b1-2)Man(a1-3)]Man(b1-4)GlcNAc(b1-4)GlcNAc
Procedure, shortened: as §1

[4] = target: Neu5Ac(a2-3)Gal(b1-3)GlcNAc(b1-3)Gal(b1-4)GlcNAc
Procedure, shortened: as §1

[5] = target: Neu5Ac(a2-3)Gal(b1-3)[Fuc(a1-4)]GlcNAc
Procedure, shortened: as §1

[6] = target: Neu5Ac(a2-3)Gal(b1-3)[Fuc(a1-4)]GlcNAc(b1-3)Gal(b1-3)[Fuc(a1-4)]GlcNAc
Procedure, shortened: as §1

[7] = target: Neu5Ac(a2-3)Gal(b1-3)[Fuc(a1-4)]GlcNAc(b1-3)Gal(b1-4)[Fuc(a1-3)]GlcNAc
Procedure, shortened: as §1

[8] = target: Neu5Ac(a2-3)Gal(b1-3)]Neu5Ac(a2-3)Gal(b1-4)]GlcNAc
Procedure, shortened: as §1

[9] = target: Neu5Ac(a2-3)Gal(b1-4)GlcNAc(b1-2)Man(a1-3)[Neu5Ac(a2-3)Gal(b1-4)GlcNAc(b1-2)Man(a1-6)]Man(b1-4)GlcNAc(b1-4)GlcNAc
Procedure, shortened: as §1

[10] = target: Neu5Ac(a2-3)Gal(b1-4)GlcNAc(b1-3)Gal(b1-4)GlcNAc
Procedure, shortened: as §1

[11] = target: Neu5Ac(a2-3)Gal(b1-4)GlcNAc6S
Procedure, shortened: as §1

[12] = target: Neu5Ac(a2-3)Gal(b1-4)[Fuc(a1-3)]GlcNAc(b1-3)Gal
Procedure, shortened: as §1

[13] = target: Neu5Ac(a2-3)Gal6S(b1-4)GlcNAc
Procedure, shortened: as §1

[14] = target: Neu5Ac(a2-3)Gal6S(b1-4)[Fuc(a1-3)]GlcNAc
Procedure, shortened: as §1

[15] = target: Neu5Ac(a2-3)GalNAc(b1-4)GlcNAc
Procedure, shortened: as §1

[16] = target: Neu5Ac(a2-6)Gal(b1-4)GlcNAc(b1-3)Gal(b1-4)GlcNAc(b1-6)[Gal(b1-3)]GalNAc
Procedure, shortened: as §1

[17] = target: Neu5Ac(a2-6)Gal(b1-4)GlcNAc(b1-6)[Gal(b1-3)GlcNAc(b1-3)]Gal(b1-4)Glc
Procedure, shortened: as §1

Neu5Ac(a2-8)Neu5Ac = target: Neu5Ac(a2-8)Neu5Ac
Procedure, shortened: as §1

[18] = target: Neu5Ac(a2-8)Neu5Ac(a2-3)Gal(b1-3)GalNAc(b1-4)[Neu5Ac(a2-3)]Gal(b1-4)Glc
Procedure, shortened: as §1

[19] = target: Neu5Ac(a2-8)Neu5Ac(a2-8)Neu5Ac
Procedure, shortened: as §1

[20] = target: Neu5Ac(a2-8)Neu5Ac(a2-8)Neu5Ac(a2-8)Neu5Ac(a2-3)[GalNAc(b1-4)]Gal(b1-4)Glc
Procedure, shortened: as §1

[21] = target: Neu5Gc(a2-3)Gal(b1-4)GlcNAc(b1-3)Gal(b1-4)GlcNAc(b1-2)Man(a1-3)[Neu5Gc(a2-3)Gal(b1-4)GlcNAc(b1-3)Gal(b1-4)GlcNAc(b1-2)Man(a1-6)]Man(b1-4)GlcNAc(b1-4)GlcNAc
Procedure, shortened: as §1

[22] = target: Neu5Gc(a2-6)Gal(b1-4)GlcNAc
Procedure, shortened: as §1

B1: CBM40 CPF071 (Clostridium perfringens) (protein)
chain: MAHHHHHHVGTGSNDDDDKSPDPMLSSLGEYKDINLESSNASNITYDLEKYKNLDEGTIVVRFNSKDSKIQSLLGISNSKTKNGYFNFYVTNSRVGFELRNQKNEGNTQNGTENLVHMYKDVALNDGDNTVALKIEKNKGYKLFLNGKMIKEVKDTNTKFLNNIENLDSAFIGKTNRYGQSNEYNFKGNIGFMNIYNEPLGDDYLLSKTGETK
glycan array binding signal (z-score) [1]: -0.469
glycan array binding signal (z-score) [2]: 0.994
glycan array binding signal (z-score) [3]: 2.77
glycan array binding signal (z-score) [4]: -0.328
glycan array binding signal (z-score) [5]: 2.38
glycan array binding signal (z-score) [6]: 0.256
glycan array binding signal (z-score) [7]: 1.09
glycan array binding signal (z-score) [8]: 10.7
glycan array binding signal (z-score) [9]: -0.305
glycan array binding signal (z-score) [10]: 1.96
glycan array binding signal (z-score) [11]: 5.07
glycan array binding signal (z-score) [12]: 1.97
glycan array binding signal (z-score) [13]: 16.3
glycan array binding signal (z-score) [14]: 5.09
glycan array binding signal (z-score) [15]: 0.216
glycan array binding signal (z-score) [16]: 0.025
glycan array binding signal (z-score) [17]: -0.069
glycan array binding signal (z-score) (Neu5Ac(a2-8)Neu5Ac): 0.538
glycan array binding signal (z-score) [18]: -0.205
glycan array binding signal (z-score) [19]: -0.128
glycan array binding signal (z-score) [20]: -0.358
glycan array binding signal (z-score) [21]: 2.46
glycan array binding signal (z-score) [22]: -0.336
